GALR2 blocker: GALR2 (human) receptor antagonism. O43603. GALR2-expressing cells, antagonist mode. inhibition, % at 4 µM. actives 0.39% (n = 140,000). AID 828; in the data active = inhibition above about 27%;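 note: cells stimulated with galanin 1-16 at roughly its EC80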
Target sequence (O43603 whole entry, looked up): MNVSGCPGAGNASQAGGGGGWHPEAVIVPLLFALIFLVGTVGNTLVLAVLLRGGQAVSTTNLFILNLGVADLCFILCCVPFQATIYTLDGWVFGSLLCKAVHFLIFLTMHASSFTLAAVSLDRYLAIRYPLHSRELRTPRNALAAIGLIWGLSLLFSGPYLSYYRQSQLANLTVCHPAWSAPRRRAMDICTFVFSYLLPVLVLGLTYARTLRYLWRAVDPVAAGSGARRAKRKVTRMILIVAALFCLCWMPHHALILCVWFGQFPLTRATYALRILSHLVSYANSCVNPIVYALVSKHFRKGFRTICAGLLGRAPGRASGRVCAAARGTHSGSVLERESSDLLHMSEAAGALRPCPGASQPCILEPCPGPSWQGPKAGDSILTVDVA
S1P2 agonist: agonists of human S1P2 receptor | O95136 | S1P2-expressing cell line, agonist reporter read-out | activation, % at 4.5 µM | actives 0.46% (n = 97,000) | AID 729; in the data active = activation above about 16%
Smad3 inh: blocks human Smad3 binding to FoxH1 peptide; inhibition, % at 25 µM; TR-FRET Smad3/Dy647-FoxH1 peptide binding, europium anti-His; AID 630; actives 0.29% (n = 88,000);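 active = compounds that reduce the energy-transfer binding signal between the protein and its labelled peptide by more than half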
Calb biofilm kill: kills Candida albicans biofilms; C. albicans biofilm + clotrimazole, Alamar Blue; inhibition, % at 6 µM; actives 0.14% (n = 85,000); AID 834;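 active = inhibition above 20%; inactive = inhibition below 20%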;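 note: preformed 24 hr biofilms exposed to compound for 48 hr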
GALR2 ag: agonists of human galanin receptor 2 (GALR2); GALR2-expressing cells, agonist activation read-out; activation, % (test concentration not listed); actives 0.48% (n = 140,000); AID 803; in the data active = activation above about 5%, passing the limit was not always enough
S1P2 antag: blocks the human S1P2 receptor; O95136; cell-based S1P2 antagonist assay, inhibition at 5 uM; inhibition, % at 5 µM; actives 0.21% (n = 97,000); in the data active = inhibition above about 45%;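 note: CRE beta-lactamase reporter cells expressing human S1P2 stimulated with S1P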
Hits are given with their value; n = inactive; x = no result given; [ ] = another dose, or the depositor's remark. Compounds with a hit are over-represented: about 1.3% of the library has one in this group of screens.

SMILES | GALR2 blocker | S1P2 agonist | Smad3 inh | Calb biofilm kill | GALR2 ag | S1P2 antag
COc1ccc(-n2ccc(-c3nn(-c4cccc(C(F)(F)F)c4)ccc3=O)n2)cc1 | n | 18.1 | x | x | n | n
NC(=O)c1oc2ccccc2c1NC(=O)CN1CCCCC1 | n | n | n | n | n | n
Cc1sc2ncnc(NCc3ccco3)c2c1C | n | n | n | n | n | n
COc1ccc(C(=O)NCCn2ccc3ccccc32)cc1 | n | n | n | n | n | n
O=C(Cc1ccccc1)Nc1scc(-c2ccccc2)c1C(=O)N1CCOCC1 | n | n | n | n | n | n
CN(C)c1ccc(NC(=O)c2cccc(N3C(=O)C4C5C=CC(C5)C4C3=O)c2)cc1 (configuration not stated) | 47 | n | n | n | n | n
COc1ccc(-c2nnc3c4ccccc4c(C)nn23)cc1S(=O)(=O)N1CCN(CCO)CC1 | n | 17 | n | n | n | n
CCOc1ccc(S(=O)(=O)N(CC(=O)N/N=C/c2ccc(-c3ccc([N+](=O)[O-])cc3)o2)c2ccccc2)cc1 | n | n | x | x | n | 61
CC(C)Oc1ccc(C(=O)/C(=C\c2cccs2)c2nc3ccccc3o2)cc1 | n | x | x | x | n | x
Cc1cccc(Nc2nc(N)c([N+](=O)[O-])c(NCc3ccco3)n2)c1 | n | x | x | x | n | x
Cc1cccc(C(=O)NC2CCN(C(=O)N3CCOCC3)CC2)c1 | n | n | n | n | n | n
O=C1c2cc([N+](=O)[O-])cc3cc([N+](=O)[O-])cc(c23)C(=O)N1c1ccccn1 | n | x | x | x | n | x
COc1cc(C2C(C#N)=C(C)NC3=C2C(=O)c2ccccc23)cc(OC)c1OC (configuration not stated) | 31 | n | x | x | n | n
COC(=O)C1=CN(Cc2cccs2)C=C(C(=O)OC)C1c1cccc(OC)c1OC | n | 21 | x | x | n | n
COc1ccc(/C=N/n2c(=S)n(C)c3ccccc32)cc1OC | n | n | n | 50 | n | n
COc1ccc(/C=N/NC(=O)c2nc(-c3ccccc3)cc(-c3ccccc3)n2)cc1 | n | n | x | x | n | 54
CCOC(=O)c1sc(C)c2c1NC1(CCCCC1)NC2=O | n | 17 | n | n | 19 | n
CSCCC(Nc1ncnc2ccc(Br)cc12)C(=O)O (configuration not stated) | n | n | n | n | n | n
Cn1cc(S(=O)(=O)N2CCN(C(=O)c3ccco3)CC2)c(=O)n(C)c1=O | n | n | n | 20.1 | n | n
O=C(O)c1ccc(SSc2ccc(C(=O)O)cn2)nc1 | x | x | n | x | x | x
CC(=O)c1sc(Nc2nc(C)cc(C)n2)nc1C | n | n | n | n | n | n
CCN(CC)S(=O)(=O)c1ccc(Oc2ccc(S(=O)(=O)N(CC)CC)cc2)cc1 | n | n | n | n | n | 72
CC(=O)C(=Nc1ccc(Cl)cc1Cl)NNc1cccc(Cl)c1 | n | n | n | n | n | n
O=c1ccn(-c2cccc(C(F)(F)F)c2)nc1-c1ccn(-c2ccccc2F)n1 | n | 18.6 | x | x | n | n
Cc1oc(-c2ccccc2F)nc1CS(=O)(=O)CC(=O)NCc1ccco1 | n | n | 78 | n | n | n
SMILES | GALR2 blocker | S1P2 agonist | Smad3 inh | Calb biofilm kill | GALR2 ag | S1P2 antag
COC(=O)[C@@H]1C(O)[C@H](C(=O)OC)[C@@H](C)N(C)[C@H]1C (some centres not stated) | x | x | n | x | x | x
C[N+](C)(C)CC(=O)N/N=C/c1ccncc1 | x | x | n | x | x | x
Cc1cc(C)n2cc(CSc3nc4cc(Cl)ccc4o3)nc2n1 | n | 17 | n | n | n | n
N#C/C(=C/c1ccc(N2CCCCCC2)o1)c1cccc(F)c1 | n | n | n | n | n | 49.9
COc1ccc(OC)c(Nc2nc3nonc3nc2N2CCCC(C)C2)c1 (configuration not stated) | n | x | x | x | n | x
N[C@@H](CC1=CS(=O)(=O)c2ccc(Cl)cc21)C(=O)O | x | x | 77 | x | x | x
O=C(O)c1cc2c(cc1S(=O)(=O)O)[C@@H]1[C@@H]([C@H]3[C@H]2[C@]2(Cl)C(Cl)=C(Cl)[C@@]3(Cl)C2(Cl)Cl)[C@]2(Cl)C(Cl)=C(Cl)[C@@]1(Cl)C2(Cl)Cl | x | x | n | x | x | x
O=C(O)C1CCCN1C(=O)OCc1ccccc1 (configuration not stated) | n | n | n | n | n | n
Cn1c(=O)c2c(ncn2CN2CCN(Cn3cnc4c3c(=O)n(C)c(=O)n4C)CC2)n(C)c1=O | x | x | 98 | x | x | x
Cc1cc(C)c(S(=O)(=O)Nc2ccc(O)cc2)cc1C | n | 65 | n | n | n | n
Cc1ccc(CNc2ncccc2-c2nc3cc(Cl)ccc3o2)cc1 | n | n | x | x | n | n
O=c1cc(CNCCCO)c2ccccc2[nH]1 | n | 23 | n | n | n | n
Cn1c(=O)c2c(nc(CN3CCN(C(=O)c4ccco4)CC3)n2CCCc2ccccc2)n(C)c1=O | n | n | n | n | n | n
COc1cc(-c2nc3n(n2)C(c2cccc(OC)c2OC)C2=C(CCCC2=O)N3)cc(OC)c1OC (configuration not stated) | n | 27 | n | n | n | n
COc1ccc(OC)c(N=c2oc3cc(O)ccc3cc2C(N)=O)c1 | n | n | n | n | 5.3 | n
COCCCn1c(=N)c(C(=O)NCc2ccc3c(c2)OCO3)cc2c(=O)n3ccccc3nc21 | n | n | n | n | n | n
O=C1C2C(C(=O)N1/N=C/c1ccc(N3CCCCC3)o1)C1C=CC2C12CC2 (configuration not stated) | n | x | x | x | n | x
NC(N)=N/N=C/c1ccc(O)c(C(=O)O)c1 | x | x | n | x | x | x
N#Cc1cc2c(nc1SCc1ccccc1)CCC2 | n | n | 52[fluorescence artefact?] | n | n | n
Cn1c(=S)n(/N=C/c2ccc3c(c2)OCO3)c2ccccc21 | n | n | n | n | n | n
O=C(N/N=C\c1cc(Br)ccc1O)c1ccc(S(=O)(=O)N2CCCCC2)cc1 | n | x | x | x | 6.1 | x
CC(=O)c1c(C)[nH]c(C(=O)COc2ccc(C#N)cc2)c1C | n | n | n | n | n | n
C[C@H](CCC(=O)O)[C@H]1CC[C@@]2(C)[C@@H]3C(=O)C[C@H]4C(C)(C)[C@@H](O)CC[C@]4(C)[C@H]3C(=O)C[C@]12C | x | x | n | x | x | x
O=C(CN1c2cccc3cccc(c23)S1(=O)=O)Nc1cccc(S(=O)(=O)N2CCOCC2)c1 | n | x | x | x | n | x
Cc1ccc(S(=O)(=O)Nc2nc(C)c(NC(=O)Nc3ccc(Cl)cc3Cl)s2)cc1 | n | n | x | x | n | n
O=C(O)[C@@H]1[C@H](C(=O)Nc2cccc3cccnc23)[C@@H]2CC[C@H]1O2 | x | x | 98 | x | x | x

Screens as filed in PubChem BioAssay.
